The other results are listed elsewhere or left out. Records with an inconclusive call do not appear. Active and inactive are the calls of the source. Calls come from the whole dose curve; as a rule, active = well fitted inhibition curve with a large enough effect; inconclusive = small, poorly fitted or top-dose-only effect; inactive = flat fitted curve, though single readings scatter.
Target: Thioredoxin reductase 1, cytoplasmic (Rattus norvegicus) (UniProt O89049)
Assay: qHTS Assay for Inhibitors of Mammalian Selenoprotein Thioredoxin Reductase 1 (TrxR1): Hit Validation in Primary Screen
Conditions: recombinant TrxR1, NADPH fluorescence consumption, selenite substrate
Description: The selenoprotein thioredoxin reductase (TrxR; EC 1.8.1.9) is a FAD containing homodimeric pyridine nucleotide-disulfide oxidoreductase with many cellular roles. Together with NADPH and its prime substrate thioredoxin (Trx), the enzyme forms the core of the Trx system. The mammalian Trx system exerts a wide spectrum of functions including redox regulation, antioxidant defense, regulation of transcription factors as well as support of cell growth and replication. Many of these functions involve the reduction of Trx, which may subsequently reduce a number of different substrates including ribonucleotide reductase, peroxiredoxins or NFkB. […]
Assay protocol: 2 uL of reagents (buffer in column 4 as negative control and 90 nM rTrxR1 in columns 1-3 and 5-48) were dispensed into Greiner black solid-bottom 1,536-well assay plates, followed by 1 uL of NADPH (400 uM final concentration) to each well. […] The plate was immediately transferred to a ViewLux high-throughput CCD imager (PerkinElmer), wherein kinetic measurements of NADPH fluorescence (Ex 340 nm, Em 450 nm) were acquired (8 minute kinetic read). Read 1 was utilized to assess the capacity of a compound to serve as an rTrxR1 substrate, i.e. a decrease in NADPH fluorescence compared to the no-compound background is an indication of a substrate behavior for that particular compound. […]

Chain of Thioredoxin reductase 1, cytoplasmic (Rattus norvegicus) (O89049 whole entry, looked up): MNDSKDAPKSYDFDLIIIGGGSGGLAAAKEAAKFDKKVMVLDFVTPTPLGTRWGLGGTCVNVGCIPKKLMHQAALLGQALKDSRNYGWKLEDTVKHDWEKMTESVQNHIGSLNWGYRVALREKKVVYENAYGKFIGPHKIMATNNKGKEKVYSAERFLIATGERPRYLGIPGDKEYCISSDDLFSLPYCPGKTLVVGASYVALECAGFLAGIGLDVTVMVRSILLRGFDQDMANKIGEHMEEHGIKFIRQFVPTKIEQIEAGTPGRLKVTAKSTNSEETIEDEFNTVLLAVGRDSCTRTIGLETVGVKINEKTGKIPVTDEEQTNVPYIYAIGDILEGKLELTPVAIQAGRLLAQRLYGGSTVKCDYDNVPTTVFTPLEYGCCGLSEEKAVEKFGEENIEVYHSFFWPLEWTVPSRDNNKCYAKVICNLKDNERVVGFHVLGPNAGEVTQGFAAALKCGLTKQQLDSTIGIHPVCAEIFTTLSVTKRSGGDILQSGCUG

Question: How did the Potency turn out when `CC1CCN(C(=O)c2ccc(S(=O)(=O)Cc3cc(F)ccc3F)c([N+](=O)[O-])c2)CC1` was run?
Answer: 2380 nM (active)

From PubChem BioAssay AID652023 (National Center for Advancing Translational Sciences (NCATS), 2013)
